The text below walks through data of PubChem BioAssay.

For some of these results: Results with a measured potency or affinity are listed apart. Active and inactive are the calls of the source.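 The calls were made as follows, unless noted: active = primary screen activator hit with a dose response curve and TRPC4 channel activation at any tested dose; inactive = no activation, no dose response, or not a primary hit.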

For assay [1], the system named is TRPC4 beta (transient receptor potential cation channel C4), mouse. Nature of the assay: activators of mouse TRPC4 channel, confirmation, cell-based, Fluo4 calcium, HEK293 TRPC4beta/mu-opioid, duplicates, 10 µM (AID 2426;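 active = fluorescence ratio normalized to control raised more than 50% in primary screen plus both repeat runs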). Particulars: Fluo4 calcium fluorescence, at 10 µM; hits give high values.
In assay [2] the test system is transient receptor potential cation channel C4 beta (TRPC4), mouse. Nature of the assay: activators of mouse TRPC4 channel, confirmation, cell-based, second round, Fluo4, HEK293 TRPC4beta/mu-opioid, 1 µM (AID 2461;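 active = primary screen active and over 50% activation in each of two duplicate runs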). Particulars: Fluo4 calcium fluorescence, at 1 µM; hits give high values.
In assay [3] the test system is TRPC4 (transient receptor potential cation channel C4 beta), mouse. Nature of the assay: positive allosteric modulators of mouse TRPC4, confirmation, cell-based, second round, Fluo-4, HEK293 TRPC4beta/mu-opioid, 1 µM (AID 2554;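 active = primary screen hit whose fluorescence ratio, in both repeats, exceeds the weak agonist control mean by 3 SD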). The conditions noted are these: DAMGO EC20, Fluo-4 calcium flux, at 1 µM; hits give high values.
In assay [4] the test system is TRPC4 beta (transient receptor potential cation channel C4), mouse. Nature of the assay: positive allosteric modulators of mouse TRPC4, confirmation, cell-based, Fluo-4, HEK293 TRPC4beta/mu-opioid (AID 2555;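 active = primary screen hit whose calcium fluorescence ratio, in both repeats, exceeds the weak agonist control mean by 3 SD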). Particulars: DAMGO EC20, Fluo-4 calcium flux, at 10 µM; hits give high values. A general note: A change in cytosolic calcium serves as a functional read-out for many receptors and channels.

For assay [5], the target named is Short transient receptor potential channel 4 (Mus musculus) (UniProt Q9QUQ5). Nature of the assay: inhibitors of mouse TRPC4 channel, confirmation, cell-based, Fluo4, HEK293 TRPC4beta/mu-opioid (AID 2636;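 active = calcium signal cut by more than 3 SD below the full-agonist control yet still positive, in both repeats and the earlier primary screen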). Particulars: DAMGO, Fluo4 calcium flux, at 10 µM; hits give high values.
Assay [6] has the same target. Nature of the assay: inhibitors of mouse TRPC4 channel, confirmation, cell-based, second round, Fluo4, HEK293 TRPC4beta/mu-opioid, 1 µM (AID 2637;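 active = calcium signal ratio cut to more than 3 SD under the fully stimulated control mean yet still positive, in both repeats and the primary screen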). The conditions noted are these: Fluo4 calcium flux, DAMGO, at 1 µM; hits give high values.
Assay [7] shares this target. Nature of the assay: mouse TRPC4 channel activators, dose response, cell-based, HEK293 TRPC4/mu-opioid, Fluo-4 calcium (AID 434937).
Assay [8] has the same target. Nature of the assay: TRPC4 positive allosteric modulators, dose response, cell-based, HEK293 TRPC4/mu-opioid, Fluo-4 calcium, EC20 DAMGO (AID 434941;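 active = earlier screen potentiator hit that boosts the TRPC4 ion channel at some dose, with a dose response; inactive = no potentiation, no dose response, or not a prior hit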;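 also: calcium entry triggered by an EC20 dose of DAMGO at the co-expressed mu-opioid receptor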).
The target is the same in assay [9]. Nature of the assay: mouse TRPC4 channel inhibitors, dose response, cell-based, HEK293 TRPC4/mu-opioid, Fluo-4 calcium (AID 434942;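 active = primary screen inhibitor hit that blocks the TRPC4 channel at some tested dose, yielding a dose curve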).
The target of assay [10] is Short transient receptor potential channel 6 (Mus musculus) (UniProt Q61143). Nature of the assay: inhibition of mouse TRPC6 channel, confirmation, selectivity assay for TRPC4 inhibitor project, cell-based, HEK293, membrane potential dye, duplicate (AID 434948;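 active = active in primary screen and both duplicates, each dropping signal beyond three positive-control SD with fluorescence still positive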). Particulars: HEK293 TRPC6, membrane potential dye fluorescence, at 10 µM, stimulated with maximal-effect acetylcholine; hits give high values.

Assay [11] shares this target. Nature of the assay: activation of mouse TRPC6 channel, confirmation, selectivity assay for TRPC4 activator project, cell-based, HEK293, membrane potential dye, duplicate (AID 434950;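 active = membrane potential signal rise above negative control mean plus 3 SD in both duplicates, also active in the earlier TRPC4 screen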;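 as to activation: 0% = buffer only wells and 100% = acetylcholine maximal-effect wells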). The conditions noted are these: HEK293 TRPC6, membrane potential fluorescence, at 10 µM; hits give high values.
Assay [12] shares this target. Nature of the assay: TRPC6 potentiation by TRPC4 potentiator hits, confirmation, selectivity assay for TRPC4 potentiator project, HEK293 cells, membrane potential dye, duplicate (AID 434952;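 active = compound raising the membrane signal above positive-control mean plus 3 SD in both repeats, and a primary screen hit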). The conditions noted are these: HEK293 TRPC6, membrane potential dye fluorescence, at 10 µM, maximal acetylcholine added after compound; hits give high values.
Assay [13] deals with Short transient receptor potential channel 4 (Mus musculus) (UniProt Q9QUQ5). Nature of the assay: calcium flux activators in TRPC4/5HT1a cells, counter-screen for TRPC4 activator project, cell-based, second counter screen, HEK293 TRPC4/5HT1a, Fluo-4 (AID 434977;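 active = calcium signal rise above buffer-control mean plus 5 SD in both duplicates, and also a hit in the primary screen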;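 as to activation: plate controls were assay buffer for no effect and maximal serotonin response for full effect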). The conditions noted are these: Fluo-4 calcium flux, at 10 µM; hits give high values.
Assay [14] is described as follows: calcium flux inhibitors in TRPC4/5HT1a cells, confirmation, counter-screen for TRPC4 inhibitor project, cell-based, second counter screen, HEK293 TRPC4/5HT1a, Fluo-4 (AID 434978;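 active = primary screen active whose calcium signal fell more than 3 SD beyond the full-serotonin control mean in both duplicate plates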;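 as to outcome: serotonin given first at submaximal then at maximal dose after compound preincubation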). The conditions noted are these: Fluo-4 calcium flux, at 10 µM, serotonin added to trigger calcium flux; hits give high values.
In assay [15] the test system is TRPC4 (mouse), co-expressed with 5HT1a in HEK293. Nature of the assay: calcium flux potentiators in TRPC4/5HT1a cells, confirmation, counter-screen for TRPC4 potentiator project, cell-based, second counter screen, HEK293 TRPC4/5HT1a, Fluo-4 (AID 434979;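 active = signal rise over 3 SD above mean of control wells given weak agonist, in both repeats and first screen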). Particulars: Fluo-4 calcium flux, at 10 µM, serotonin added at its EC20 dose; hits give high values.
Assay [16] is described as follows: calcium flux activation in mu-opioid HEK293 cells, confirmation, counter-screen for TRPC4 activator project, cell-based, HEK293 mu-opioid receptor line (AID 449723;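 active = hit in primary screen, with calcium signal over 5 SD above buffer well mean in both duplicates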;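 also: counter screen cells carry the mu-opioid receptor alone and lack TRPC4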). Particulars: Fluo-4 calcium fluorescence, at 10 µM; hits give high values.
A short description of assay [17]: calcium flux enhancement in mu-opioid HEK293 cells, confirmation, counter-screen for TRPC4 allosteric potentiator project, cell-based, HEK293 mu-opioid receptor line (AID 449724;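 active = calcium signal rise more than 3 SD above the low-dose agonist control mean, in both duplicate plates and the primary screen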;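 also: HEK293 cells carrying mu-opioid receptor only with no TRPC4 channel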). The conditions noted are these: Fluo-4 calcium flux, at 10 µM, compound added before EC20 DAMGO stimulus; hits give high values.

Short transient receptor potential channel 6 (Mus musculus), sequence (Q61143 whole entry, looked up): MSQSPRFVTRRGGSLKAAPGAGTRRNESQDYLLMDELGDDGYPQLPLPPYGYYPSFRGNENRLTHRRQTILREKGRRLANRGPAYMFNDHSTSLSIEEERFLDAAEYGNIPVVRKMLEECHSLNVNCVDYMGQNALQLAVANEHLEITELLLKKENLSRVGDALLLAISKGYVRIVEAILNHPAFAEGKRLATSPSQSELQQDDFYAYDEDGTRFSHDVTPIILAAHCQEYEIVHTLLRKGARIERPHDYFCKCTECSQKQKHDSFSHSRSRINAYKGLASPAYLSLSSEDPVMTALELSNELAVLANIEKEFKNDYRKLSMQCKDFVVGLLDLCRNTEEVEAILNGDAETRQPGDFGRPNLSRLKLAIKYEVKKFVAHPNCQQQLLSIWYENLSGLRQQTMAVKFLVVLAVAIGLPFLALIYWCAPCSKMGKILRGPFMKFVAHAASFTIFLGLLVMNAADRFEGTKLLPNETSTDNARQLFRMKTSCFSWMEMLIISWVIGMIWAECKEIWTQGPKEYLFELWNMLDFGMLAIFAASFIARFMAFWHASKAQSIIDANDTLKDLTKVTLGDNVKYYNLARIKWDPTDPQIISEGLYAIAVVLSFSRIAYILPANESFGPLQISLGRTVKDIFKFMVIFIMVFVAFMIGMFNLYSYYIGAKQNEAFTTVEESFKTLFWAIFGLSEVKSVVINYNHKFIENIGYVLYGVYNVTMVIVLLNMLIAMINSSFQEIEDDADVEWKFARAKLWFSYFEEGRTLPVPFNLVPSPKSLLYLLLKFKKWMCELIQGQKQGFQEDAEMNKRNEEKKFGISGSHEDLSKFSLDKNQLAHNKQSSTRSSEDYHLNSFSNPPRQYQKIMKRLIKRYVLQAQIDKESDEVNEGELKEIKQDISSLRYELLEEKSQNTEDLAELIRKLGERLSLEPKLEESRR
Short transient receptor potential channel 4 (Mus musculus), sequence (Q9QUQ5 whole entry, looked up): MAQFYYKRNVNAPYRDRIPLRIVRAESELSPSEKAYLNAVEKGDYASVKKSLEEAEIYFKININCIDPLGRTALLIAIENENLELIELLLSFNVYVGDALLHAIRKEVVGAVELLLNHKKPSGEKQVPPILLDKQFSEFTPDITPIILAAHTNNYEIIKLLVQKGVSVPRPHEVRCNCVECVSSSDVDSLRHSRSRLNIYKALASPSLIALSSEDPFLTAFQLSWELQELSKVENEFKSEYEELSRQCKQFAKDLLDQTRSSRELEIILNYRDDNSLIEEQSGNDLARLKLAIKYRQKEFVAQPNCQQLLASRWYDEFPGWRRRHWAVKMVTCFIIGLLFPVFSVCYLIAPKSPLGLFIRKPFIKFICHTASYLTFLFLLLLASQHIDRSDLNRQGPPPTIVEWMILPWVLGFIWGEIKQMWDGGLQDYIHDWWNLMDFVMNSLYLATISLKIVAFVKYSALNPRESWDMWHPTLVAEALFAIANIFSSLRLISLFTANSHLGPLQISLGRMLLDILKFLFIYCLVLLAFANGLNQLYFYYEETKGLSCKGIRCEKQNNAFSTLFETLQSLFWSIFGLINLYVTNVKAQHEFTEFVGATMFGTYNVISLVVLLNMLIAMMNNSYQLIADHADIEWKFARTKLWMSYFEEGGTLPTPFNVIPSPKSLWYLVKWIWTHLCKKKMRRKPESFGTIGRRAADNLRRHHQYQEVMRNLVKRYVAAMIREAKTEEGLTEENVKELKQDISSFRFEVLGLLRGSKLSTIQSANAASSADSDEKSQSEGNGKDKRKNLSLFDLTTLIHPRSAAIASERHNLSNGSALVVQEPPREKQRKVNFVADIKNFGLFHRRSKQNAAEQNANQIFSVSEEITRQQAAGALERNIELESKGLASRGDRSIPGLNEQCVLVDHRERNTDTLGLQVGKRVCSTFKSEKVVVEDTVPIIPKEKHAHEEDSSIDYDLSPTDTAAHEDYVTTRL

On to `CCN(CC)c1ccc(/C=N/NC(=O)CNC(=O)c2ccccn2)cc1`, for which the outcome in [1], in assay [2], in [3], in assay [4], in [5] and in [6] was inactive. Also, the result in assay [7], in assay [8], in assay [9], in assay [10], in [11] and in [12] was inactive. Further, the result in assay [13], in assay [14], in [15], in [16] and in assay [17] was inactive.

Regarding `O=C1CCSc2ccc(Cl)cc2N1Cc1ccc(Cl)cc1`, the result in assay [1], in assay [2], in assay [3], in assay [4], in assay [5] and in assay [6] was inactive. Moreover, the outcome in assay [7], in [8], in [9], in assay [10], in [11] and in [12] was inactive. The outcome in [13], in assay [14], in [15], in assay [16] and in assay [17] was inactive.

As for `CSCC[C@H](NC(=O)N1CCn2c1nc1ccccc12)C(=O)NCc1ccc(C)cc1`, the result in [1], in assay [2], in assay [3], in assay [5], in [6] and in assay [7] was inactive. For the same compound, the outcome in assay [8], in assay [9], in assay [10], in assay [11], in [12] and in assay [13] was inactive. Further, the outcome in assay [14], in assay [16] and in assay [17] was inactive. Moreover, the results for the potentiation in assay [4] and in assay [15] were 30% (active) and 6.18% (active), respectively.

Take `O=C(c1cc2cc(Br)cc(Br)c2oc1=O)N1CCCC1`: the outcome in [1], in assay [2], in [3], in assay [4], in assay [5] and in assay [6] was inactive. In addition, the result in assay [7], in assay [8], in assay [9], in [10], in [11] and in assay [12] was inactive. The outcome in assay [13], in assay [14], in [16] and in assay [17] was inactive. Further, in assay [15], the potentiation is 15.8% (active).

For `CCCn1c(NCc2cc(OC)ccc2OC)nc2ccccc21`, the result in assay [1], in assay [2], in [3], in [4], in assay [5] and in [6] was inactive. Besides, the result in assay [7], in [8], in assay [9], in assay [10], in assay [11] and in assay [12] was inactive. Also, the result in [13], in assay [14], in [15], in [16] and in [17] was inactive.

Take `CN(C)CCCCOc1cccc(Br)c1`: the outcome in assay [1], in [2], in assay [3], in [4], in assay [5] and in assay [6] was inactive. For the same compound, the result in assay [7], in assay [8], in assay [9], in [10], in [11] and in assay [12] was inactive. For the same compound, the result in assay [13], in [14], in assay [16] and in [17] was inactive. Besides, the potentiation in assay [15] is 20% (active).

Take `Cc1ccc(-n2c(C)cc(C)c(C#N)c2=O)cc1Cl`: the outcome in assay [1], in assay [2], in [3], in assay [4], in [5] and in assay [6] was inactive. Moreover, the result in [7], in [8], in assay [9], in [10], in assay [11] and in [12] was inactive. Further, the outcome in assay [14], in assay [15], in [16] and in assay [17] was inactive. In [13], the activation is 11.4% (active).

Regarding `Cc1ccc(-n2c(N)cc(=O)nc2SCC(=O)N2CCN(c3ccccc3)CC2)cc1`, the outcome in assay [1], in [2], in assay [3], in assay [4], in assay [5] and in [6] was inactive. For the same compound, the outcome in assay [7], in assay [8], in [9], in [10], in [11] and in assay [12] was inactive. In addition, the outcome in assay [13], in assay [14], in assay [15], in [16] and in assay [17] was inactive.

For `OC1(c2ccc(Br)cc2)CN(c2ccccc2)C2=[N+]1CCS2` (stereo not drawn), the outcome in assay [1], in assay [2], in assay [3], in assay [4], in assay [5] and in assay [6] was inactive. Also, the result in assay [7], in assay [8], in assay [9], in assay [10], in [12] and in assay [13] was inactive. The result in assay [14], in assay [15], in [16] and in assay [17] was inactive. The activation in assay [11] is 36.5% (active).

Take `CC(C)c1ccc2c(c1)C1Cc3ccccc3C1N2` (stereo not drawn): the outcome in assay [1], in assay [2], in assay [3], in assay [4], in assay [5] and in assay [6] was inactive. Besides, the outcome in assay [7], in [8], in assay [9], in [10], in assay [11] and in [12] was inactive. In addition, the result in [13], in assay [14], in [15], in assay [16] and in assay [17] was inactive.

Consider `c1ccc(C(c2nnnn2C2CCCC2)N2CCN(c3ccccc3)CC2)cc1` (stereo not drawn), for which the result in assay [1], in assay [2], in [3], in assay [4], in assay [5] and in assay [6] was inactive. Also, the result in assay [7], in assay [8], in [9], in [10], in [11] and in assay [12] was inactive. The result in assay [13], in [14], in assay [15], in assay [16] and in assay [17] was inactive.

Usually inhibition stands for the percentage by which the read-out fell short of the control. Turning to `Clc1ccc(OCCCc2nc(-c3ccncc3)no2)c(Cl)c1`, the result in assay [1], in [2], in assay [3], in assay [4], in assay [6] and in assay [7] was inactive. For the same compound, the outcome in [8], in assay [9], in [10], in [11], in assay [12] and in assay [13] was inactive. The result in assay [15], in assay [16] and in [17] was inactive. Moreover, the inhibition is 91% (active) in assay [5] and 30.7% (active) in [14].

As for `Cc1oc2c(c1C(=O)c1ccccc1)C(=O)C(=O)c1ccccc1-2`, the outcome in assay [1], in assay [2], in assay [3], in [4], in assay [6] and in assay [7] was inactive. Further, the result in assay [8], in assay [9], in [10], in assay [11], in [12] and in assay [13] was inactive. Also, the result in assay [15], in [16] and in assay [17] was inactive. The inhibition in assay [5] was 68% (active); in assay [14] it was 30.8% (active).

Take `CCOC(=O)C1=C(C)N(C)C(=S)NC1c1cccc(Cl)c1Cl` (stereo not drawn): the outcome in [1], in [2], in [3], in [5], in assay [6] and in [7] was inactive. Further, the outcome in [8], in [9], in assay [10], in assay [11], in assay [12] and in [13] was inactive. Further, the outcome in [14], in assay [15], in assay [16] and in assay [17] was inactive. In addition, in assay [4], the potentiation is 25% (active).
